Measurements reported in PubChem BioAssay (NCATS).
Inconclusive results are not listed. A structure can be active in one record and inactive in another. Active and inactive are the calls of the source. Calls come from the whole dose curve; as a rule, active = well fitted inhibition curve with a large enough effect; inconclusive = small, poorly fitted or top-dose-only effect; inactive = flat fitted curve, though single readings scatter.

How the values were obtained:
[1] = target: Ubiquitin carboxyl-terminal hydrolase 1 (Homo sapiens) (UniProt O94782); assay: Inhibitors of USP1/UAF1: Pilot qHTS (AID 504865); note: nearly all actives have a fitted effect of over 35% in size
How it was run: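 Deubiquitinase activity followed as kinetic rhodamine fluorescence release from 150 nM Ub-Rho. 1 nM USP1/UAF1 with compound, after 15 min room-temperature preincubation, in HEPES pH 7.8 buffer containing TCEP, EDTA, BSA and Tween-20.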

3D7 = assay: qHTS profiling for inhibitors of Plasmodium falciparum proliferation (AID 504749); note: nearly all actives have a fitted effect of over 60% in size; conditions: P. falciparum in erythrocytes, SYBR Green DNA, 72 h; series mostly up to 28.7 µM
How it was run: (§1)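 P. falciparum-infected erythrocytes (0.3% parasitemia, 2.5% hematocrit) incubated with compound 72 h at 37 C, 5% CO2. Parasite DNA detected by SYBR Green after lysis, overnight at room temperature; normalised to 0.29 uM artemisinin and DMSO.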

7G8 = assay: as above; conditions: P. falciparum in erythrocytes, SYBR Green DNA, 72 h; series mostly up to 28.7 µM
How it was run: as §1

ATS95 = assay: as above; conditions: P. falciparum in erythrocytes, SYBR Green DNA, 72 h; series mostly up to 28.7 µM
How it was run: as §1

C2A = assay: as above; conditions: P. falciparum in erythrocytes, SYBR Green DNA, 72 h; series mostly up to 28.7 µM
How it was run: as §1

CP191 = assay: as above; conditions: P. falciparum in erythrocytes, SYBR Green DNA, 72 h; series mostly up to 28.7 µM
How it was run: as §1

CP217 = assay: as above; conditions: P. falciparum in erythrocytes, SYBR Green DNA, 72 h; series mostly up to 28.7 µM
How it was run: as §1

CP247 = assay: as above; conditions: P. falciparum in erythrocytes, SYBR Green DNA, 72 h; series mostly up to 28.7 µM
How it was run: as §1

CP250 = assay: as above; conditions: P. falciparum in erythrocytes, SYBR Green DNA, 72 h; series mostly up to 28.7 µM
How it was run: as §1

CP260 = assay: as above; conditions: P. falciparum in erythrocytes, SYBR Green DNA, 72 h; series mostly up to 28.7 µM
How it was run: as §1

CP335 = assay: as above; conditions: P. falciparum in erythrocytes, SYBR Green DNA, 72 h; series mostly up to 28.7 µM
How it was run: as §1

DIV14 = assay: as above; conditions: P. falciparum in erythrocytes, SYBR Green DNA, 72 h; series mostly up to 28.7 µM
How it was run: as §1

DIV17 = assay: as above; conditions: P. falciparum in erythrocytes, SYBR Green DNA, 72 h; series mostly up to 28.7 µM
How it was run: as §1

P94_40 = assay: as above; conditions: P. falciparum in erythrocytes, SYBR Green DNA, 72 h; series mostly up to 28.7 µM
How it was run: as §1

PAD = assay: as above; conditions: P. falciparum in erythrocytes, SYBR Green DNA, 72 h; series mostly up to 28.7 µM
How it was run: as §1

SC27B = assay: as above; conditions: P. falciparum in erythrocytes, SYBR Green DNA, 72 h; series mostly up to 28.7 µM
How it was run: as §1

TAB113 = assay: as above; conditions: P. falciparum in erythrocytes, SYBR Green DNA, 72 h; series mostly up to 28.7 µM
How it was run: as §1

TAB165 = assay: as above; conditions: P. falciparum in erythrocytes, SYBR Green DNA, 72 h; series mostly up to 28.7 µM
How it was run: as §1

DIV30 = assay: as above; conditions: P. falciparum in erythrocytes, SYBR Green DNA, 72 h; series mostly up to 28.7 µM
How it was run: as §1

CP291 = assay: as above; conditions: P. falciparum in erythrocytes, SYBR Green DNA, 72 h; series mostly up to 28.7 µM
How it was run: as §1

Measured: Potency
Potency is the fitted concentration of half-maximal effect.

Chain of Ubiquitin carboxyl-terminal hydrolase 1 (Homo sapiens) (O94782 whole entry, looked up): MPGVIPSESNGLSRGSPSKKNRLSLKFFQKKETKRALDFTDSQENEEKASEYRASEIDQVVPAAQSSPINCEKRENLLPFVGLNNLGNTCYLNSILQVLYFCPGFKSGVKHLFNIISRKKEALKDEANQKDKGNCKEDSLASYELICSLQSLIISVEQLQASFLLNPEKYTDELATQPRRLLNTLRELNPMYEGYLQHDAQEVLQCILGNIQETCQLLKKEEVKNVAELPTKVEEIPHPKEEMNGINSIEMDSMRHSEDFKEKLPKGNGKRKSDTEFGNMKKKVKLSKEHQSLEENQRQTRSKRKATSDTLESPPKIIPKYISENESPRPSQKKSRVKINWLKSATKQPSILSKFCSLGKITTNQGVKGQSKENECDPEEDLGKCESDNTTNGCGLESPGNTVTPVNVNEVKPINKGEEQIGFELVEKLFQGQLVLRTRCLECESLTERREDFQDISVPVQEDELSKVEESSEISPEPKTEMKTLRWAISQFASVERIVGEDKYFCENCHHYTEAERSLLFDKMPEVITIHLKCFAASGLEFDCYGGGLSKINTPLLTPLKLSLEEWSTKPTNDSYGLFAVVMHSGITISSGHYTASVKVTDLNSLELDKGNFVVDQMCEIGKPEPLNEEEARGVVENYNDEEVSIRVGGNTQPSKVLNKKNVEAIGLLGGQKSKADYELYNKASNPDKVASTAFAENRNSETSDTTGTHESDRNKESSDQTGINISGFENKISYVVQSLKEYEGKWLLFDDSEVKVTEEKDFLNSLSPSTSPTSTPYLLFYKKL

CC(=O)C1(O)Cc2c(O)c3c(c(O)c2C(OC2CC(N)C(O)C(C)O2)C1)C(=O)c1c(O)cccc1C3=O (stereo not given)
active: [1] 22.4 µM | 3D7 3.16 µM | 7G8 0.708 µM | ATS95 6.31 µM | C2A 8.91 µM | CP191 5.01 µM | CP217 10 µM | CP247 5.01 µM | CP250 11.2 µM | CP260 3980 nM | CP335 5.36 µM | DIV14 5.36 µM | DIV17 5.36 µM | P94_40 5.01 µM | PAD 10 µM | SC27B 4.47 µM | TAB113 6.31 µM | TAB165 4.47 µM

C=C1NC(=O)c2cc(CN(C)c3ccc(C(=O)N[C@@H](CCC(=O)O)C(=O)O)s3)ccc2N1
not listed: DIV14 | PAD | CP291
inactive: all other assays above

N#C/C(=C1/SCC(c2ccccc2Cl)S1)n1ccnc1 (stereo not given)
active: 7G8 10 µM | TAB165 12.6 µM
not listed: ATS95 | DIV14 | PAD | SC27B
inactive: all other assays above

Nc1nc2[nH]cc(CCc3ccc(C(=O)NC(CCC(=O)O)C(=O)O)cc3)c2c(=O)[nH]1 (stereo not given)
active: 3D7 8.91 µM | 7G8 3.98 µM | C2A 0.316 µM | CP191 0.158 µM | CP217 0.0562 µM | CP247 0.199 µM | CP250 0.251 µM | CP260 126 nM | CP335 0.135 µM | PAD 0.224 µM | TAB165 7.94 µM

CC(=O)OC1C([N+]2(C)CCCCC2)C[C@H]2C3CC[C@H]4C[C@H](OC(C)=O)C([N+]5(C)CCCCC5)CC4(C)C3CCC12C (stereo not given in full)
not listed: [1] | CP335 | DIV14 | DIV17 | DIV30 | CP291
inactive: all other assays above

CC[C@@]1(O)CC2CN(CCc3c([nH]c4ccccc34)[C@](C(=O)OC)(c3cc4c(cc3OC)N(C)C3[C@@](O)(C(=O)OC)C(OC(C)=O)[C@]5(CC)C=CCN6CC[C@@]43C65)C2)C1 (stereo not given in full)
inactive: [1]
active: 3D7 2 µM | 7G8 2.82 µM | ATS95 3.55 µM | C2A 2.82 µM | CP191 2.82 µM | CP217 3.55 µM | CP247 1.12 µM | CP250 3.55 µM | CP260 794 nM | CP335 1.9 µM | DIV14 4.26 µM | DIV17 4.78 µM | DIV30 1.69 µM | P94_40 3.55 µM | PAD 2.24 µM | SC27B 2.82 µM | TAB113 3.98 µM | TAB165 3.55 µM

CC(=O)CC(c1ccccc1)C1C(=O)Oc2ccccc2C1=O (stereo not given)
not listed: ATS95
inactive: all other assays above

CC(CN1CC(=O)NC(=O)C1)N1CC(=O)NC(=O)C1 (stereo not given)
inactive: all assays above

CCCSS/C(CCO)=C(/C)N(C=O)Cc1cnc(C)nc1N
not listed: 7G8 | TAB165
inactive: all other assays above

C[C@@H]1CCN(C(=O)[C@H](CCCNC(=N)N)NS(=O)(=O)c2cccc3c2NC[C@H](C)C3)[C@@H](C(=O)O)C1
inactive: all assays above

OC[C@@H](O)C(O[C@@H]1O[C@@H](CO)[C@H](O)[C@H](O)[C@H]1O)[C@H](O)[C@@H](O)CO (stereo not given in full)
not listed: C2A
inactive: all other assays above

CCOC(=O)C(CCc1ccccc1)NC(C)C(=O)N1Cc2cc(OC)c(OC)cc2CC1C(=O)O (stereo not given)
inactive: [1] | 3D7 | CP191 | CP250 | CP260 | CP291 | TAB113
active: 7G8 8.91 µM | DIV14 6.01 µM | DIV17 5.36 µM | DIV30 7.57 µM | PAD 4.47 µM | SC27B 7.08 µM | TAB165 7.08 µM

CC(C)C(=O)OCC(=O)[C@@]12OC(C3CCCCC3)O[C@@H]1CC1C3CCC4=CC(=O)C=C[C@]4(C)C3[C@@H](O)C[C@@]12C (stereo not given in full)
active: 3D7 1 µM | 7G8 0.447 µM | ATS95 0.708 µM | C2A 1.26 µM | CP191 0.708 µM | CP217 0.794 µM | CP247 1 µM | CP250 1.12 µM | CP260 708 nM | CP335 0.601 µM | DIV14 1.51 µM | DIV17 1.35 µM | P94_40 0.891 µM | PAD 1 µM | SC27B 1.26 µM | TAB113 1.12 µM | TAB165 0.891 µM

CC(=O)O[C@]1(C(C)=O)CCC2C3CCC4=CC(=O)CCC4(C)C3(F)C(O)CC21C (stereo not given in full)
not listed: 7G8
inactive: all other assays above

CCCCCOC(=O)Nc1nc(=O)n(C2O[C@H](C)[C@@H](O)[C@@H]2O)cc1F (stereo not given in full)
active: CP191 8.91 µM
not listed: CP247
inactive: all other assays above

C[C@@H](O)[C@@H]1C(=O)N2C(C(=O)O)=C([C@H]3CCCO3)S[C@H]12
inactive: all assays above

NC(CSSCC(N)C(=O)O)C(=O)O (stereo not given)
inactive: all assays above

CNC1=CN(O)C(c2ccccc2)=c2cc(Cl)ccc2=N1
active: 3D7 1 µM | ATS95 5.01 µM | CP191 0.1 µM | CP291 3.38 µM | CP335 3.79 µM | DIV14 1.51 µM | DIV17 2.13 µM | P94_40 5.62 µM | TAB113 2.82 µM | TAB165 4.47 µM
inactive: [1] | 7G8
4.26 µM (active) and inactive: DIV30
7.94 µM (active) and inactive: CP260

CCCC(=O)Nc1c(I)cc(I)c(C[C@H](CC)C(=O)O)c1I
not listed: CP260 | DIV14
inactive: all other assays above

CCN(CC)C(=O)[C@@]1(c2ccccc2)C[C@@H]1CN
not listed: 7G8 | DIV14 | DIV17
inactive: all other assays above

COc1ccc2cc1Oc1cc3c(cc1OC)CC[N+](C)(C)C3Cc1ccc(cc1)Oc1c(OC)c(OC)cc3c1C(C2)[N+](C)(C)CC3 (stereo not given)
not listed: CP247
inactive: all other assays above

COc1cc(/C=C2\CCC/C(=C\c3ccc(O)c(OC)c3)C2=O)ccc1O
active: 3D7 11.2 µM | 7G8 2 µM | ATS95 10 µM | CP191 10 µM | CP217 11.2 µM | CP247 8.91 µM | CP250 10 µM | CP260 12600 nM | CP335 12 µM | DIV14 6.75 µM | DIV17 9.53 µM | DIV30 8.49 µM | P94_40 12.6 µM | PAD 7.08 µM | SC27B 11.2 µM | TAB113 8.91 µM | TAB165 12.6 µM

O=C(O)Cc1sc(-c2ccc(Cl)cc2)nc1-c1ccccc1
inactive: all assays above

CO/N=C(/C(=O)N[C@@H]1C(=O)N2C(C(=O)O)=C(CSc3nnnn3C)CS[C@H]12)c1csc(N)n1
inactive: all assays above
